# Screening data: PubChem, National Center for Advancing Translational Sciences (NCATS)
# D3 antag: D3 dopamine receptor (human) antagonism; P35462; max response, negative = inhibition, %; D3R cells, DiscoveRx beta-arrestin luminescence, antagonist mode; stronger effect = lower value; 360,000 tested, 2.5% active; in the data active = max response below about -50%; inconclusive = no clear call, values can overlap the other calls; also: % is scaled to controls: 0 for no effect and ±100 for the full control effect
# Target sequence (P35462 whole entry, looked up): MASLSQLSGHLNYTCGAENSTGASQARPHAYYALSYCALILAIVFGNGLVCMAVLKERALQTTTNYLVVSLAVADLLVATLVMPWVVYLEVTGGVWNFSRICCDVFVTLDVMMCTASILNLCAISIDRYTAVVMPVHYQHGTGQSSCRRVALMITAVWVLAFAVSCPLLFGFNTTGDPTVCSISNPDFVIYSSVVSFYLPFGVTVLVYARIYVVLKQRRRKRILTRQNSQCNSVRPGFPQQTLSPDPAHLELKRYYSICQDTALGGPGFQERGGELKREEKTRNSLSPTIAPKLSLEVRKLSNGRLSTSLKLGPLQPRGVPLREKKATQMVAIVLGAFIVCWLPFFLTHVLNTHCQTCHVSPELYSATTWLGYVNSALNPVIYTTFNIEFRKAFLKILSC
#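 Cells plated overnight at 1500 cells/well, then exposed to library compounds with dopamine controls for 90 minutes at 37 degrees C. DiscoveRx reagent added for 30–60 minutes at room temperature; luminescence read, quantitative HTS format.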
# GRP78 ERSR act: ER stress response induction in glioma | 420,000 tested, 0.02% active | Potency, µM, for the others: at the top dose activation, most hits filed as activators | U87-MG GRP78 promoter luciferase reporter, 16 h; also: potency is read from the fitted curve at half-maximal effect; series mostly up to about 76 µM; % of control where 0% means no effect; nearly all actives have a fitted effect of over 35% in size
#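 Stably transfected U87-MG human glioma cells carrying a GRP78-based luminescent sensor were seeded at 1000 cells/well, pin-dosed with compounds and incubated 16 h. Luciferase reagent was then added, and end-point luminescence was read after 10 min at room temperature.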
# DRD3 agonist: activates the human D3 dopamine receptor | P35462 | 410,000 tested, 0.58% active | max activation, % | D3R DiscoveRx beta-arrestin cells, luminescence, 90 min; in the data active = max activation above about 30%; also: 0% is about no effect
#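 Cells at 1500/well, incubated overnight, then treated with pinned compounds (dopamine as control) for 90 min at 37 degrees C. DiscoveRx reagent added for 30 - 60 minutes at room temperature; luminescence read.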
# Nrf2 activator: activates Nrf2 signaling | AREc32 ARE-luciferase reporter (MCF7-derived line), luminescence, 24 h | Potency, µM (series often up to 46.1 µM), inactives show at the highest dose activation, actives largely listed as activators | 410,000 tested, 0.31% active | AID 624171; also: potency is read from the fitted curve at half-maximal effect; % of control where 0% means no effect; nearly all actives have a fitted effect of over 65% in size
#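 Reporter line AREc32 (ARE-Fluc), seeded overnight in OPTI-MEM with 5% FBS; compound pin-transferred, 24 hr at 37 deg C, 5% CO2; luminescent read-out.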
# * = called active by the depositor; ? = inconclusive; . = not tested or not shown; [ ] = remark or other dose. An excerpt weighted towards active compounds, which were near 3% of everything screened. Unless noted, calls follow the shape of the dose curve; as a rule, active = well fitted curve in the direction sought with a large enough effect; inconclusive = small, poorly fitted or top-dose-only effect, or another doubt; inactive = no such curve, though single readings can be large; an effect the other way counts as inactive or inconclusive.
SMILES,D3 antag,GRP78 ERSR act,DRD3 agonist,Nrf2 activator
C/C(=N\NC(=O)COc1ccccc1[N+](=O)[O-])c1cccs1,-4,3%,0,8.9µM*
CSc1nsc(/C=C/Nc2ccc(O)cc2C)c1C#N,-55*,-5%,-3,?
O=C(NCCN1CCN(c2ccccc2)CC1)c1ccc(NC(=O)C2CCCO2)cc1 (configuration not stated),-15,-3%,70*,0%
Cc1cc(C)cc(-c2nc(-c3ccncc3)no2)c1,16,0%,2,0%
Cc1ccc(CNC(=O)C2CCCN(Cc3nc(-c4cccc(C)c4)oc3C)C2)cc1 (configuration not stated),.,-3%,-19,-1%
COC(=O)c1cc(C)nc2c1C(=O)C(=O)C=C2N1CCOCC1,-100*,-14%,0,-4%
CNS(=O)(=O)c1cccc(C(=O)Nc2cccnc2)c1,-57*,-2%,-23,0%
CCOC(=O)c1cc2c(=O)n3ccccc3nc2n(CC2CCCO2)c1=NC(=O)c1ccc(OCC)cc1 (configuration not stated),.,3%,1,0%
O=C(Cc1ccc(Oc2ccccc2)cc1)NO,.,4%,.,.
CCOC(=O)c1c(NC(=O)Cc2ccccc2)sc2c1CCN(CC)C2,-64*,-1%,-14,0%
O=C1CCN(Cc2cccnc2)CCN1[C@H](CO)Cc1ccccc1,-67*,1%,-31,0%
Cc1cccc(NC(=O)Nc2nnc(N(C)C3CCCCC3)s2)c1C,.,-4%,-10,-1%
CCC1CN(Cc2cccc3nccnc23)Cc2cc(OC)ccc2O1 (configuration not stated),.,-2%,.,.
C[C@@H]1CCN(C(=O)[C@H](CCCN=C(N)N)NS(=O)(=O)c2cccc3c2NC[C@H](C)C3)[C@@H](C(=O)O)C1,.,.,95*,.
CC(C)(C)C1CCC(OCC(O)CN2CCCC2)CC1 (configuration not stated),3,-1%,-9,0%
Cc1cc(C)c(OCCCNCc2ccccc2)c(Br)c1,-28,-5%,-16,-3%
CCC(=O)c1ccc(OCC(O)CN2CCOCC2)cc1 (configuration not stated),13,4%,1,-2%
O=C(C1CCN(S(=O)(=O)c2cccc3nsnc23)CC1)N1CCc2ccccc21,-3,-5%,-4,0%
O=C(NCC1Cc2cccc(-c3cccnc3)c2O1)c1cc(-c2ccccc2)n[nH]1 (configuration not stated),.,0%,.,.
CN(C(=O)COc1ccc(C(C)(C)C)cc1)C1CCS(=O)(=O)C1 (configuration not stated),-64*,-2%,-6,-1%
COc1ccc(NC(=O)C2CCN(S(=O)(=O)c3cc(-c4noc(C)n4)ccc3C)CC2)cc1,.,-4%,-12,0%
Cc1nc(C)n(CC(=O)NCC2Cc3cc(-c4ccsc4)cc(Cl)c3O2)n1 (configuration not stated),.,-1%,.,.
COc1cc(C(=O)Nc2ccc(S(=O)(=O)Nc3cnc4ccccc4n3)cc2)cc(OC)c1OC,-11,32µM*,-9,4%
FC(F)(F)c1cccc(N2CCN(Cc3ccoc3)CC2)c1,-96*,2%,-27,0%
COc1ccnc(CSC(N)=Nc2ccccc2OC)c1,-75*,1%,-3,16%
SMILES,D3 antag,GRP78 ERSR act,DRD3 agonist,Nrf2 activator
COC(=O)c1ccc2nc(-c3ccco3)c(Cc3cccc(F)c3)n2c1,0,5%,-12,11µM*
Nc1sc2c(c1C(=O)NC1CCS(=O)(=O)C1)CCC2 (configuration not stated),-23,-4%,6,-1%
COc1ccc(CNc2oc(/C=C/c3cc(OC)c(OC)c(OC)c3)nc2C#N)cc1,.,32µM*,15,12%
CC(C)C[C@H](NC(=O)[C@H](Cc1ccccc1)NC(=O)[C@@H]1CCCN1C(=O)[C@H](CC(=O)O)NC(=O)[C@@H]1CCC(=O)N1)C(=O)N[C@@H](CCCN=C(N)N)C(=O)N[C@@H](Cc1ccccc1)C(N)=O,.,-4%,.,.
CCNCCNc1ccc(Cl)cc1[N+](=O)[O-],-75*,-5%,-11,-1%
COc1cc2c(NC3CCN(C)CC3)nc(N3CCCN(C)CC3)nc2cc1OCCCN1CCOCC1,.,-5%,.,.
Nc1ccc(/C=C/c2nccc3ccccc23)cc1,.,-6%,.,.
O=C(CSc1nc2c([nH]c3ccccc32)c(=O)n1-c1ccccc1)N1CCCCC1,.,-2%,-9,-1%
Cc1cccc(C)c1NC(=O)c1ccc(-c2cc(F)ccc2F)o1,-57*,-4%,-21,8%
C/C(=N\NC(=O)c1ccc(Cl)cc1)c1ccccn1,-106*,-9%,-35,?
CCOC(=O)c1sc2ccccc2c1S(=O)(=O)NCc1ccc(F)cc1,.,0%,4,5%
Cc1ccc(CNc2ncnc3[nH]ncc23)o1,.,-4%,.,.
O=C(NCCN1CCN(c2ccccc2)CC1)C1CCN(S(=O)(=O)N2CCOCC2)CC1,-4,-1%,63*,-1%
COc1ccc(C(=O)NCC2Cc3cc(C)cc(-c4nc5ccccc5s4)c3O2)c(OC)c1OC (configuration not stated),.,-4%,.,.
O=C1C(Cl)=C(Nc2ccccc2O)C(=O)N1c1ccccc1,-9,4%,2,?
Fc1c(F)c(F)c(N/N=C/c2c[nH]c3ccccc23)c(F)c1F,0,7%,-3,13µM*
COc1ccc(CNC(=O)C(C)Sc2ccc(C)cc2)cc1 (configuration not stated),3,-3%,3,0%
Cc1oc(=O)c(NC(=O)c2ccccc2)cc1C(=O)c1ccccc1,?,?,-1,?
CC(C(=O)O)c1ccc(/C=C2\CCCCC2=O)cc1 (configuration not stated),.,-2%,-6,.
Cc1cccc(C)c1-n1nnnc1C(c1ccnc2ccccc12)N1CCOCC1 (configuration not stated),3,.,1,-1%
CCCNC(=O)c1nnsc1S(=O)(=O)c1ccc(Cl)cc1,-85*,-13%,-23,-3%
O=C(Nc1ccn(CCCNCc2ccccn2)c(=O)n1)OCc1ccccc1,-11,-1%,-11,-1%
COc1cccc(/C=N/n2c(N)nc3ccccc32)c1OC,38,6%,30*,3%
N#Cc1ccc(OCCOCCNC2CCCC2)cc1,-50*,0%,-12,0%
COc1ccc(OC)c(/C(O)=C/C(=O)C(=O)Nc2cc(C)cc(C)c2)c1,-86*,0%,-1,4%
SMILES,D3 antag,GRP78 ERSR act,DRD3 agonist,Nrf2 activator
COc1ccc(C(O)c2nc(-c3ccccc3C)cs2)cc1 (configuration not stated),-95*,-3%,-12,4%
O=C(CSC1=Nc2ccccc2C2CC=NN12)NCc1ccco1 (configuration not stated),?,-3%,-9,0.63µM*
Cc1cccc(OCC(=O)N/N=C/C=C/c2ccco2)c1,4,?,5,22µM*
O=C(NCc1ccc(Cl)cc1)c1ccc2c(c1)NC(=O)C(CS(=O)(=O)Cc1ccc(F)cc1Cl)N2 (configuration not stated),.,-1%,-7,0%
COC(=O)COc1ccc2c(-c3ccc(OC)cc3)cc(=O)oc2c1,-25,25µM*,-10,-1%
CCC(=S)/C=C1\Sc2ccccc2N1CCCS(=O)(=O)O,-63*,-5%,7,0%
COc1ccc(CNC(=O)c2ccc3c(c2)N(C)CCS3)cc1,?,0%,-16,0%
COCc1ccc(O)c2ncccc12,-78*,-2%,-26,10%
